The text below walks through data of PubChem BioAssay (Tox21).

A number with no mark means an inactive call. Inconclusive results are not listed. More than one record can exist for a structure, and the calls need not agree. The source made the active and inactive calls. Unless noted, the call rests on the fitted dose curve; in most records, active means well fitted curve in the direction sought with a large enough effect in the repeat runs; inconclusive means weak or mixed curves; inactive means no such curve, though single readings can be large; an effect the other way counts as inactive or inconclusive.

A short description of assay [1]: qHTS assay to identify small molecule antagonists of the estrogen receptor alpha (ER-alpha) signaling pathway using the BG1 cell line in the presence of 0.1 nM 17-beta-estradiol - cell viability counter screen (AID 1259241). Further: nearly all actives have a fitted effect of over 40% in size. Further: potency means the concentration at half of the fitted maximal effect. Put shortly:
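The cell line endogenously expresses full-length ER-alpha and carries four EREs driving luciferase. Cells are cultured 5 days hormone-free, treated 22 hr with compounds and 0.1 nM estradiol, then viability is read by fluorescence.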
On the technique in general: In qHTS, concentration-response curves come from the screen itself.

Assay [2] deals with Estrogen receptor (Homo sapiens) (UniProt P03372). Nature of the assay: qHTS assay to identify small molecule antagonists of the estrogen receptor alpha (ER-alpha) signaling pathway using the BG1 cell line in the presence of 0.1 nM 17-beta-estradiol (AID 1259244). Further: nearly all actives have a fitted effect of over 50% in size. Further: potency means the concentration at half of the fitted maximal effect. In a few lines:
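Luminescence after ONE-Glo (30 min, room temperature) measured ERE-luciferase activity in VM7Luc4E2 cells treated 22 h with compound and 0.1 nM final 17beta-estradiol as stimulator.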

Assay [3] in a line: qHTS assay to identify small molecule HDAC inhibitors (AID 1259364). Further: potency means the concentration at half of the fitted maximal effect.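 Further: wild-type HCT-116 cells with endogenous class I/II HDAC activity; nearly all actives have a fitted effect of over 45% in size.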 On activity change, negative = inhibition: top concentration of the series differs between compounds. In a few lines: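 HCT-116 (wild type), 1,500 cells/well, overnight; compound 2 hr 37C 5% CO2; HDAC-Glo I/II reagent 30 min RT; luminescence readout.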
Assay [4] is described as follows: qHTS assay to identify small molecule HDAC inhibitors - cell viability counter screen (AID 1259365). Further: nearly all actives have a fitted effect of over 50% in size. Further: potency means the concentration at half of the fitted maximal effect. On activity change, negative = cytotoxicity: series mostly up to about 92 µM. In a few lines: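 Viability readout: CellTiter-Glo luminescence. Wild-type HCT-116 cells, 2hr compound treatment following overnight attachment at 37 C.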
Assay [5] is described as follows: qHTS assay to identify small molecule agonists of the sonic hedgehog signaling (Shh) pathway - cell viability counter screen (AID 1259366). Further: nearly all actives have a fitted effect of over 50% in size. Further: potency means the concentration at half of the fitted maximal effect. Put shortly: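 Viability measured fluorometrically (CellTiter-Fluor, 1hr, 37C) in 3T3 Gli1-Luc reporter cells after 23hr compound exposure within a 24hr incubation at 37C/5% CO2.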
A short description of assay [6]: qHTS assay to identify small molecule antagonists of the sonic hedgehog signaling (Shh) pathway - cell viability counter screen (AID 1259367). Further: nearly all actives have a fitted effect of over 55% in size. Further: potency means the concentration at half of the fitted maximal effect. In a few lines: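 Conditioned medium drove Shh signaling in 3T3 Gli1-Luc cells exposed to compounds at 37C and 5% CO2. Viability was determined from CellTiter-Fluor fluorescence, with reagent incubated 1 hr after 23 hr of treatment.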

A short description of assay [7]: qHTS assay to identify small molecule agonists of the sonic hedgehog signaling (Shh) pathway (AID 1259368; calls by dose curve;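 further: NIH/3T3-derived 3T3Gli1-Luc cells carrying a stable Gli1-driven firefly luciferase reporter; series mostly up to about 92 µM; nearly all actives have a fitted effect of over 15% in size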). Put shortly:
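Read-out: firefly luciferase luminescence from a Gli1 response element reporter stably integrated in NIH/3T3-derived 3T3Gli1-Luc cells, measured 30 min at room temperature after reagent addition. Compound exposure lasted 24 hr at 37 C, 5% CO2.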

Assay [8] can be described thus: qHTS assay to identify small molecule antagonists of the androgen receptor (AR) signaling pathway using the MDA cell line in the presence of 0.5 nM R1881 - cell viability counter screen (AID 1259242). Further: nearly all actives have a fitted effect of over 45% in size. Further: potency means the concentration at half of the fitted maximal effect. In a few lines: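 Live-cell protease fluorescence, CellTiter-Fluor, 30 min at 37C. Cells: MDA-kb2, 3,000/well, preincubated 5 hr. Compounds plus 0.5 nM R1881 final, 16 hr, 37C, 0% CO2.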

A short description of assay [9]: qHTS assay to identify small molecule phospholipidosis (PLD) inducers (AID 1259344; active means well fitted curve in the direction sought with a large enough effect; an effect the other way counts as inactive or inconclusive; further: potency means the concentration at half of the fitted maximal effect). Put shortly:
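After 4 h attachment on collagen I, HepG2 cells were dosed with compound alongside LipidTOX Red, kept 24 h at 37 C, fixed, and imaged for lamellar phospholipid pits.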

Assay [10] has as its target Androgen receptor (Homo sapiens) (UniProt P10275). Nature of the assay: qHTS assay to identify small molecule antagonists of the androgen receptor (AR) signaling pathway using the MDA cell line in the presence of 0.5 nM R1881 (AID 1259243). Further: nearly all actives have a fitted effect of over 50% in size. Further: potency means the concentration at half of the fitted maximal effect. Put shortly:
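MDA-kb2, MMTV-luc (AR/GR elements); 3,000 cells/well; cpd + 0.5 nM R1881 final; 16 hr 37C, 0% CO2; ONE-Glo 30 min RT; luminescence.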
On the % scale 0 is the no-effect control and ±100 the full control effect.

Androgen receptor (Homo sapiens), sequence (P10275 whole entry, looked up): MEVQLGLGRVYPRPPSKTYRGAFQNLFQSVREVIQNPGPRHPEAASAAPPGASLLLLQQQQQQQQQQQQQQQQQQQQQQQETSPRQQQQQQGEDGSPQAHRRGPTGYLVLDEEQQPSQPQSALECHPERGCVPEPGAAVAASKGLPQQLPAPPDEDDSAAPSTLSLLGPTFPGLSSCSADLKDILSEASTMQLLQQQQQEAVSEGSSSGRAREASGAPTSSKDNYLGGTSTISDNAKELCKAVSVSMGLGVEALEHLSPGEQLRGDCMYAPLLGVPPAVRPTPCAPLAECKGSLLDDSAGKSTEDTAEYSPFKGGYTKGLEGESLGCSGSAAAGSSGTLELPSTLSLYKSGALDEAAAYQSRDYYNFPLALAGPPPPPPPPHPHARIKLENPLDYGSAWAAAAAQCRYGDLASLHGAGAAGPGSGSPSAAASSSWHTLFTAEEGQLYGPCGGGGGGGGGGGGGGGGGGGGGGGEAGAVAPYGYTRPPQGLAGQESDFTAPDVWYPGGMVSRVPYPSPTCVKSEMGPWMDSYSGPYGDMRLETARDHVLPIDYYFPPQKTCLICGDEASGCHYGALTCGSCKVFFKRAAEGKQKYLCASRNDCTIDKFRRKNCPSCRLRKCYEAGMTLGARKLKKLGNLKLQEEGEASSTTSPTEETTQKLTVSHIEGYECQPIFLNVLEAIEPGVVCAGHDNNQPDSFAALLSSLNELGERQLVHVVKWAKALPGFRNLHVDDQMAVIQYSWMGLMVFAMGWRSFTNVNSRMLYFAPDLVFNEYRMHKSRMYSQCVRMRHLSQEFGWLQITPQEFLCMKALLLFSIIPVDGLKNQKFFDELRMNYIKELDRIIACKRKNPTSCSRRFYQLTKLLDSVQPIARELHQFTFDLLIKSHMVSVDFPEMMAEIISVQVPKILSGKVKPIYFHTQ
Estrogen receptor (Homo sapiens), sequence (P03372 whole entry, looked up): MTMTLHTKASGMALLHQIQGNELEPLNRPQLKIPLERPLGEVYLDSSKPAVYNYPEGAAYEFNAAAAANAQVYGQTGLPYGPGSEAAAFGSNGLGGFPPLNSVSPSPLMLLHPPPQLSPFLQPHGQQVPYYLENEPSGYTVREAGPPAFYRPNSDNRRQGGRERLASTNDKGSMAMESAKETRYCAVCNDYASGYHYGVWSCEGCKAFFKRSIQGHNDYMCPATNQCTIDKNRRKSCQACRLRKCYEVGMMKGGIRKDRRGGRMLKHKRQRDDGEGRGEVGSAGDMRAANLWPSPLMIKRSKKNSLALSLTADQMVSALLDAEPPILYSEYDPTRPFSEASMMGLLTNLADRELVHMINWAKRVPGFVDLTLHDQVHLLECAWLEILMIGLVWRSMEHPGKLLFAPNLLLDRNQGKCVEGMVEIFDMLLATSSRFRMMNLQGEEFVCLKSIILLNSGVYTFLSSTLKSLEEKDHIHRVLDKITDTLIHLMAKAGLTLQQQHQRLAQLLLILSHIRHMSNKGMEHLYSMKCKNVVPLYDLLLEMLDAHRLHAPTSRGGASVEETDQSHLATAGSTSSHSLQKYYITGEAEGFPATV

On to `CNCCCCOc1ccccc1Cc1ccccc1`, for which the Potency result in [1], in assay [2], in [3], in assay [4] and in [6] was “inactive” throughout. The Potency in assay [5] was 33.5 µM (active). In addition, the outcome in [7] was inactive.
With `CCN(CC)c1ccc2c(-c3ccccc3C(=O)O)c3ccc(=[N+](CC)CC)cc-3oc2c1`, the Potency in assay [1] is 8.63 µM (active); in assay [8] it was 10.9 µM (active); in [6], 3.44 µM (active). For the same compound, the Potency result in assay [3] was “inactive”. Also, the compound was classed as inactive in assay [7].
Regarding `NCC(=O)O`, the activity change, negative = cytotoxicity in assay [1] is -1.87% [at 19 µM]; in assay [4] it was 4.81% [at 19 µM]. Further, the Potency entry in assay [2] and in assay [9] was “inactive” each time. The activity change, negative = inhibition in assay [3] was -0.526% [at 19 µM]. Besides, the values for the viability change, negative = cytotoxic in assay [5] and in [6] were -1.71% [at 19 µM] and 1.33% [at 19 µM], respectively. Further, in [7], the activity change was -0.0794% [at 18.9 µM].
In the case of `CCOC(=O)NCCOc1ccc(Oc2ccccc2)cc1`, the Potency entry in assay [1], in assay [3], in assay [4], in [5] and in assay [6] was “inactive” each time. For the same compound, in [2], the Potency was 43.3 µM (active). The call in assay [7] was inactive.
As to `OC(CN1CCC(Cc2ccc(F)cc2)CC1)c1ccc(Cl)cc1` (stereo not drawn), the Potency result in assay [1], in assay [9], in assay [3], in assay [4], in assay [5] and in [6] was “inactive” in each case. The Potency in [10] is 29.8 µM (active). Moreover, the outcome in assay [7] was inactive.
As for `Cc1oc2c(NC(=O)c3c(Cl)cccc3Cl)cccc2c1C(C)(C)O`, the Potency result in assay [1], in [3], in [4], in assay [5] and in assay [6] was “inactive” in each case. The Potency in assay [2] is 13.7 µM (active). In [7], the call was inactive.
Turning to `CNC(=O)CN(CCN(CCN(CC(=O)[O-])CC(=O)NC)CC(=O)[O-])CC(=O)[O-].O.[Gd+3]`, the Potency result in assay [1], in assay [2], in assay [9], in assay [3], in assay [4] and in assay [5] was “inactive” in each case. Besides, the Potency entry in assay [6] was “inactive”. In addition, in assay [7], the compound was called inactive.
As for `O=C(Nc1ccc(S(=O)(=O)N2CCOCC2)cc1)c1cc(Cl)ccc1NS(=O)(=O)c1ccc(Cl)s1`, the Potency entry in assay [1], in assay [2], in assay [9], in [3], in [4] and in assay [5] was “inactive” each time. Further, the Potency entry in [6] is “inactive”. For the same compound, the call in assay [7] was inactive.
On to `Cc1nn(C)c(Oc2ccccc2)c1/C=N/OCc1ccc(C(=O)OC(C)(C)C)cc1`, for which the Potency was 0.0137 µM (active) in assay [1], 0.0273 µM (active) in [10] and 0.0122 µM (active) in assay [2]. In addition, the Potency entry in assay [3], in assay [4], in [5] and in [6] was “inactive” in each case. Besides, in assay [7], the result was inactive.
Consider `O=S(c1cc(Cl)cc(Cl)c1O)c1cc(Cl)cc(Cl)c1O`, for which the Potency result in assay [1], in assay [10], in assay [2], in assay [9], in assay [3] and in [4] was “inactive” in each case. Besides, the Potency result in assay [6] was “inactive”. Also, in assay [7], the outcome was inactive.
In the case of `OCCN1CCN(CCCN2c3ccccc3C=Cc3ccccc32)CC1`, the Potency result in assay [1], in [2], in [3] and in [4] was “inactive” each time. In assay [9], the PLD induction was 0.496% [at 7.66 µM]. Also, the Potency is 12.6 µM (active) in assay [9] and 11.9 µM (active) in [5]. The outcome in assay [7] was inactive.
Take `CCOC(=O)C(=O)CCc1ccccc1`: the Potency result in assay [1], in assay [10], in [2], in [3], in [4] and in [5] was “inactive” in each case. Further, in assay [6], the Potency entry was “inactive”. Besides, in assay [7], the outcome was inactive.
Consider `CCCCCCCCCCCC(=O)OC[C@@H](O)[C@H]1OC[C@H](OCCO)[C@H]1OCCO`, for which the Potency entry in [1], in [2], in assay [3], in assay [4], in assay [5] and in assay [6] was “inactive” in each case. Also, the result in [7] was inactive.
Regarding `CCCCC(CC)COC(=O)COc1ccc(Cl)cc1Cl` (stereo not drawn), the Potency entry in assay [1], in assay [3], in [4], in [5] and in assay [6] was “inactive” in each case. The call in [7] was inactive.
Consider `CCOc1ccc(N=Nc2ccc(/C=C/c3ccc(N=Nc4ccc(OCC)cc4)cc3S(=O)(=O)O)c(S(=O)(=O)O)c2)cc1`, for which the figures for the Potency in assay [1], in assay [5] and in assay [6] were 24 µM (active), 30.2 µM (active) and 21.4 µM (active), respectively. The Potency result in assay [3] and in assay [4] was “inactive” throughout. The result in [7] was inactive.
In the case of `O=[N+]([O-])c1cccc(S(=O)(=O)O)c1`, the Potency result in assay [1], in [3], in [4], in assay [5] and in [6] was “inactive” throughout. For the same compound, in assay [7], the call was inactive.
Turning to `O=C(Nc1ccccc1)c1ccccc1O`, the Potency entry in assay [1], in assay [2] and in [4] was “inactive” each time. Moreover, the figures for the Potency in [3] and in [6] were 8.63 µM (active) and 61.1 µM (active), respectively. In addition, in assay [7], the outcome was inactive.
`Cc1ccc(N=Nc2c(O)c(C(=O)O)cc3ccccc23)c(S(=O)(=O)O)c1`: the Potency in assay [8] is 11.8 µM (active); in assay [6] it was 13.3 µM (active). In addition, the Potency entry in assay [3] and in assay [4] was “inactive” in each case. For the same compound, the call in assay [7] was inactive.
As for `Nc1ccc(N)c2c1C(=O)c1ccccc1C2=O`, the Potency was 12.2 µM (active) in assay [1]; 21.7 µM (active) in assay [3]; 30.6 µM (active) in assay [4]; 21.7 µM (active) in assay [5]; 10.9 µM (active) in assay [6]. In addition, the outcome in assay [7] was inactive.
As to `OCc1cc(C(O)CNCCCCCCOCCCCc2ccccc2)ccc1O` (stereo not drawn), the Potency entry in assay [2] and in [4] was “inactive” in each case. The Potency in [5] is 3.76 µM (active); in assay [6], 4.73 µM (active). Further, in assay [7], the compound was classed as inactive.
In the case of `C=C(C)C(=O)OCCOCC`, the Potency result in assay [8], in assay [3], in assay [4], in assay [5] and in [6] was “inactive” in each case. In addition, the Potency in assay [2] was 54.7 µM (active). Besides, the result in assay [7] was inactive.
For the compound `CC1(c2ccccc2)OC(C(=O)O)=CC1=O` (stereo not drawn), the Potency result in assay [1], in [9], in assay [3], in assay [4], in [5] and in assay [6] was “inactive” each time. The outcome in assay [7] was inactive.
Take `O=C(OCCc1ccccc1)c1ccccc1`: the Potency entry in [1], in [2], in [4], in [5] and in assay [6] was “inactive” in each case. Further, the Potency in assay [3] is 9.69 µM (active). Also, the call in assay [7] was inactive.
